Data as given in the supplement of paper PMC11732987, “Enantioselective OTUD7B fragment discovery through chemoproteomics screening and high-throughput optimisation” (Communications Chemistry, 2025).

Tests used:
Experiment in all cases: log2 ratio of Biotin-Ahx-Ub-VS probe labelling (fragment/DMSO); higher = less target engagement (more negative = stronger competition), active = hit call of the paper (q ≤ 0.05, log2 ratio ≤ -1)
Details in all cases: compound concentration: 200 uM; treatment time: 3 h
OTUD6B = target: T1, OTUD6B (UniProt Q8N6M0)
T1 sequence (whole entry): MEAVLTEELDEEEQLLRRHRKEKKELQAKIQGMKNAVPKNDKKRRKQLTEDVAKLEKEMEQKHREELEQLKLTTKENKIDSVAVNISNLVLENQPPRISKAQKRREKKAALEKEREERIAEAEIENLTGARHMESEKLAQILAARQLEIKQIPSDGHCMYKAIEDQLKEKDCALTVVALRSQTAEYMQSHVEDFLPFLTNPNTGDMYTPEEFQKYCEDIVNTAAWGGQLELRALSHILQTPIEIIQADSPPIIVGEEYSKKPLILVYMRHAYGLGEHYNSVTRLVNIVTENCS
Summary of the method: (§1)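 Average log2 ratios of fragment over vehicle were obtained by unpaired t-test from global-median-normalised Spectronaut label-free quantities. Proteins with ≥2 unique peptides were included. HEK293T lysate (495 µg per sample) was treated in triplicate with fragment at 200 µM or vehicle for 3 h, then with Biotin-Ahx-Ub-VS at 0.5 µM final for 1 h, and labelled DUBs were NeutrAvidin-enriched and run by diaPASEF LC-MS/MS.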

OTUD7B = target: T2, OTUD7B (UniProt Q6GQQ9)
T2 sequence (whole entry): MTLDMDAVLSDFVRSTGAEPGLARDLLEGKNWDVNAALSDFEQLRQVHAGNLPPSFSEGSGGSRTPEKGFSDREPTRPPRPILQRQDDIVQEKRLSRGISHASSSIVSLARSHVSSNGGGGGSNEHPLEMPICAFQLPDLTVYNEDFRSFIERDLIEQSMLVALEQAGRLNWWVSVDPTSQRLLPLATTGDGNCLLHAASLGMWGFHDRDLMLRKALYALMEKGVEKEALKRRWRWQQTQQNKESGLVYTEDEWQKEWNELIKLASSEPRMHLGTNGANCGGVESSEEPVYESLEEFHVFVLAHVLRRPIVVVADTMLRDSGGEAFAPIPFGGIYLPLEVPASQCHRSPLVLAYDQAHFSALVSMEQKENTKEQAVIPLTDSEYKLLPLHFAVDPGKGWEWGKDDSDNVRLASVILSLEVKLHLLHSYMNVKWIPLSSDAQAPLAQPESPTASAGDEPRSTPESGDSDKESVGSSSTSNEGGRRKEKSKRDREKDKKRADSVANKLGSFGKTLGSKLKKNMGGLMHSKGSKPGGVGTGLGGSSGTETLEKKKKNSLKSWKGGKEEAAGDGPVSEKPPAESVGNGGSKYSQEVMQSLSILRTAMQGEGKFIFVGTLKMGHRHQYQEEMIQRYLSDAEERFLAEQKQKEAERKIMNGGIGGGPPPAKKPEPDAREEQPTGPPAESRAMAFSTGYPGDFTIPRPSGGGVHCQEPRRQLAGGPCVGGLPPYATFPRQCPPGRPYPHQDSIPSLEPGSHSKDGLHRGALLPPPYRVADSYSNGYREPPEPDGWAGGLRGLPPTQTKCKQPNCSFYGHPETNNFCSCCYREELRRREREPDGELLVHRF
Summary of the method: as §1

PRPF8 = PRPF8 (UniProt Q6P2Q9)
Summary of the method: as §1

PSMD7 = target: T3, PSMD7 (UniProt P51665)
T3 sequence (whole entry): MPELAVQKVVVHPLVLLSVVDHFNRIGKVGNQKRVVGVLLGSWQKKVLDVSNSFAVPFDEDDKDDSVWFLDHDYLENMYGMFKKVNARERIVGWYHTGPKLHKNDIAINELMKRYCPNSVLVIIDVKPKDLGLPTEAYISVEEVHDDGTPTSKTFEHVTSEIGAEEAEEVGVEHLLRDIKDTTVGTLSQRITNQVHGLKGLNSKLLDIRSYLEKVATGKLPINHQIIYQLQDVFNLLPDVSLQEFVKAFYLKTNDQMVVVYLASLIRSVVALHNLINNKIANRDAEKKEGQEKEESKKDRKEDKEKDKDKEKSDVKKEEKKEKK
Summary of the method: as §1

UCHL1 = UCHL1 (UniProt P09936)
Summary of the method: as §1

UCHL3 = target: T4, UCHL3 (UniProt P15374)
T4 sequence (whole entry): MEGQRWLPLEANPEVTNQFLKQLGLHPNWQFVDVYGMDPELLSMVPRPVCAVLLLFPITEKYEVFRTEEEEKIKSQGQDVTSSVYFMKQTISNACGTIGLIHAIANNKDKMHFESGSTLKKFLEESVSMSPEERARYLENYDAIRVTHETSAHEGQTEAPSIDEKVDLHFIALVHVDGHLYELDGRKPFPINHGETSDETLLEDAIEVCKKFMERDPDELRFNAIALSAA
Summary of the method: as §1

UCHL5 = target: T5, UCHL5 (UniProt Q9Y5K5)
T5 sequence (whole entry): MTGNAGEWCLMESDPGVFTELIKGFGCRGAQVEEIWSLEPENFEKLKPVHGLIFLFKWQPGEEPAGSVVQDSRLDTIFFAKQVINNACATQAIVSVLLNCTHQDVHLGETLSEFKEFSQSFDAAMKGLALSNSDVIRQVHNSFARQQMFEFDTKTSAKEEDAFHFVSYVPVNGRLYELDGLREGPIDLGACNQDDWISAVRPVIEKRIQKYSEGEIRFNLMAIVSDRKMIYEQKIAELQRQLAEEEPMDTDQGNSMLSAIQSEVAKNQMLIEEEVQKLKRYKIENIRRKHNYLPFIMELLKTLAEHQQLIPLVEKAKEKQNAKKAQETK
Summary of the method: as §1

USP10 = USP10 (UniProt Q14694)
Summary of the method: as §1

USP15 = target: T6, USP15 (UniProt Q9Y4E8)
T6 sequence (whole entry): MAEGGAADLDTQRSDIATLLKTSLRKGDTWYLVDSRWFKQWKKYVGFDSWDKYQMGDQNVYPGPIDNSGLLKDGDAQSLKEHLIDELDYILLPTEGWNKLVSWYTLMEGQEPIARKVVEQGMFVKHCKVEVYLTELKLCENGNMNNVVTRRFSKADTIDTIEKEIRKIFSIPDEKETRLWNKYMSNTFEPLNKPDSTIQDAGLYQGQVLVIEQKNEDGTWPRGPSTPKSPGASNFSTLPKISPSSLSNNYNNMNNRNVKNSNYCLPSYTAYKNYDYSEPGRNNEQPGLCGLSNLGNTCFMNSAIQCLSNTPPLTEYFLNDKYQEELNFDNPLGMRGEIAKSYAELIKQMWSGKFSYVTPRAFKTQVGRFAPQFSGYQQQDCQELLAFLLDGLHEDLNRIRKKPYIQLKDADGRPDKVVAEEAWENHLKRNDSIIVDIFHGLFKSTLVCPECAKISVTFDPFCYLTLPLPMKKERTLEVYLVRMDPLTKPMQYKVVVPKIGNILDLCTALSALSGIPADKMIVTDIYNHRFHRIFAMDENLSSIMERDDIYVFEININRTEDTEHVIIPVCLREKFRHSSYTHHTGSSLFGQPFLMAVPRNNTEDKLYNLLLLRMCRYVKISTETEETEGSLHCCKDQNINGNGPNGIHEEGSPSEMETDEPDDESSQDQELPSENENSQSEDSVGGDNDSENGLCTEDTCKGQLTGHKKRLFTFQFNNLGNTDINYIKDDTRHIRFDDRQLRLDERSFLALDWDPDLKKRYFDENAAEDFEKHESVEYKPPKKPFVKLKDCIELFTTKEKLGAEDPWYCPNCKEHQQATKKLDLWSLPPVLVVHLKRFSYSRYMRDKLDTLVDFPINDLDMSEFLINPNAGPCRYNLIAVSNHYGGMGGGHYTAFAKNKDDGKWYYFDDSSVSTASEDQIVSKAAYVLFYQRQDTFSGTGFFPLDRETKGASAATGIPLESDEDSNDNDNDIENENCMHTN
Summary of the method: as §1

USP16 = USP16 (UniProt Q9Y5T5)
Summary of the method: as §1

Measured: log2 ratio of Biotin-Ahx-Ub-VS probe labelling

Chain of UCHL1 (P09936 whole entry, looked up): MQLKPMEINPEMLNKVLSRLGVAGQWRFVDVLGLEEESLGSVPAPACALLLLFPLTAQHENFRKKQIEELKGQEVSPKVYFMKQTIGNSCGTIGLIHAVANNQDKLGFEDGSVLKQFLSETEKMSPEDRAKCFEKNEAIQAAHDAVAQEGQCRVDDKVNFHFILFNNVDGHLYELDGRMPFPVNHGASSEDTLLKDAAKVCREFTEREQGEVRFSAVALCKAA
Chain of USP10 (Q14694 whole entry): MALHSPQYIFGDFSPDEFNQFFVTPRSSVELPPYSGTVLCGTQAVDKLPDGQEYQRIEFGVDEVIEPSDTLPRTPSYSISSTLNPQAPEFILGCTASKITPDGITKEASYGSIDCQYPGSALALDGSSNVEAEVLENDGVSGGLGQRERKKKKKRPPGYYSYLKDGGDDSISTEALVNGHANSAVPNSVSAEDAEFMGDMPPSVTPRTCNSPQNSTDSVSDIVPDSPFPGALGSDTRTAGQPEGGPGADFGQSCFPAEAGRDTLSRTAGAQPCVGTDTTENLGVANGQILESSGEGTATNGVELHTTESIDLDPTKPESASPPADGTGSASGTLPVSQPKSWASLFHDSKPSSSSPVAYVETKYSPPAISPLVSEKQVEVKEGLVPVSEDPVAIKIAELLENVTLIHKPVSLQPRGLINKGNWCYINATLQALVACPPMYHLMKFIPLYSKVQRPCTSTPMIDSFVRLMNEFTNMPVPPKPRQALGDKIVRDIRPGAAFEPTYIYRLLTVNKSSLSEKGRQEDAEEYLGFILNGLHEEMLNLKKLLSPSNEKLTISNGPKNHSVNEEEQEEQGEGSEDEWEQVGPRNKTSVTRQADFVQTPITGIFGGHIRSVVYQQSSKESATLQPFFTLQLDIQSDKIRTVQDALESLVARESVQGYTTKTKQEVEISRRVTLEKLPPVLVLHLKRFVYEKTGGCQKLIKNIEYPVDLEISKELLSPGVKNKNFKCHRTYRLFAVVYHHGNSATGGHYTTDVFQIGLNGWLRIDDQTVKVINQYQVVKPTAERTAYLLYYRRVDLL
Chain of USP16 (Q9Y5T5 whole entry, looked up): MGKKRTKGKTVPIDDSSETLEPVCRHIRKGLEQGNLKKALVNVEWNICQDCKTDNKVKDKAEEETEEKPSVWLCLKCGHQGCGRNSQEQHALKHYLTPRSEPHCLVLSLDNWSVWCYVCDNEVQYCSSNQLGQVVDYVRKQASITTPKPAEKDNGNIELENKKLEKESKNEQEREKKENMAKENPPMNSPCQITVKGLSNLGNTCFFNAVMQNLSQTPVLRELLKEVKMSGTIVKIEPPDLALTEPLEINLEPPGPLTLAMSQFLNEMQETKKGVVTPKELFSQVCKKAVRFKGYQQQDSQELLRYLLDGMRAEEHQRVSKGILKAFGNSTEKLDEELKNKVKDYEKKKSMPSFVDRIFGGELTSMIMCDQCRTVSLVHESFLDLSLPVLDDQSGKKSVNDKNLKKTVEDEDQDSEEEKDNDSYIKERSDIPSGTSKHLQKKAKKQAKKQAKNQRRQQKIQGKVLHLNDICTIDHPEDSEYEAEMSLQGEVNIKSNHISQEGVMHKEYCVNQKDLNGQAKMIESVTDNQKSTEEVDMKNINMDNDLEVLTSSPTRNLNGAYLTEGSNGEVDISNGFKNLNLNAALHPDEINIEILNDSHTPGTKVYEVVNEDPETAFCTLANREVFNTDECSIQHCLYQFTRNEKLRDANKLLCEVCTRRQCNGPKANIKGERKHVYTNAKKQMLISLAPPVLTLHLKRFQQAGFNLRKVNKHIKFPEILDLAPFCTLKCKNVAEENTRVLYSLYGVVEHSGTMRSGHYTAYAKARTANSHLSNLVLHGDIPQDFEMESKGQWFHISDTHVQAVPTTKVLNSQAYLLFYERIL

Cl.O=C(CCl)NC1(c2ncccn2)CCC1
active: UCHL1 -1.41
inactive: OTUD6B 0.0771 | OTUD7B -0.227 | PRPF8 -0.0462 | PSMD7 -0.289 | UCHL3 0.32 | UCHL5 -0.0083 | USP10 0.0419 | USP15 0.0327 | USP16 0.0942
